# Assay results reported in PubChem BioAssay.
# Where “and” joins values, the source holds several entries; their conditions need not be identical. Equal values may be shown once. Results filed as inconclusive are left out. Some compounds were tested as several samples or in several runs, with calls that do not always agree. Calls of active or inactive are those of the source.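 Rule for the calls, unless noted: active = mean z-score across replicates of 1.96 or higher in either the MELAS or the Rieske mutant cell line; inactive = the rest.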
# Experiments:
# [1] = SU-DIPG-VI glioma cell viability, MIPE4.0 library, CellTiter-Glo luminescence, qHTS (AID 1347066; cut-off not given, nearly all actives have AC50 up to about 30 µM;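 note: cells exposed to compound for 48 hours before readout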); conditions: CellTiter-Glo ATP luminescence
# [2] = sensitizers of A549 cells to miR-34 induction, primary screen, imaging, A549 dox-inducible miR-34, nuclei and caspase counts (AID 1347080;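 active = compounds whose cell count with miR-34 switched on is under 0.7 times the count with it off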); conditions: A549 miR-34 inducible, Hoechst nuclei count, 48 h
# [3] = survival rescue of mitochondrial mutant cells in low glucose, primary screen, MELAS cybrids, Rieske KO mouse fibroblasts, CellTiter-Glo (AID 1508586);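 note: z relative to plate mean and SD of compound and empty wells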
# [4] = molecular target: NAD(+) hydrolase SARM1 (Homo sapiens) (UniProt Q6SZW1); test: SARM1 TIR NADase inhibitors, cell lysate, NAD-Glo luminescence (AID 1508614;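 active = compound whose remaining NAD level is above about 45 nM, limit read from the data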;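 note: higher remaining NAD means stronger inhibition of SARM1 NADase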); conditions: SAM-TIR HEK293T lysate NADase, at 1 µM, stronger effect = higher value
# Chain of NAD(+) hydrolase SARM1 (Homo sapiens) (Q6SZW1 whole entry, looked up): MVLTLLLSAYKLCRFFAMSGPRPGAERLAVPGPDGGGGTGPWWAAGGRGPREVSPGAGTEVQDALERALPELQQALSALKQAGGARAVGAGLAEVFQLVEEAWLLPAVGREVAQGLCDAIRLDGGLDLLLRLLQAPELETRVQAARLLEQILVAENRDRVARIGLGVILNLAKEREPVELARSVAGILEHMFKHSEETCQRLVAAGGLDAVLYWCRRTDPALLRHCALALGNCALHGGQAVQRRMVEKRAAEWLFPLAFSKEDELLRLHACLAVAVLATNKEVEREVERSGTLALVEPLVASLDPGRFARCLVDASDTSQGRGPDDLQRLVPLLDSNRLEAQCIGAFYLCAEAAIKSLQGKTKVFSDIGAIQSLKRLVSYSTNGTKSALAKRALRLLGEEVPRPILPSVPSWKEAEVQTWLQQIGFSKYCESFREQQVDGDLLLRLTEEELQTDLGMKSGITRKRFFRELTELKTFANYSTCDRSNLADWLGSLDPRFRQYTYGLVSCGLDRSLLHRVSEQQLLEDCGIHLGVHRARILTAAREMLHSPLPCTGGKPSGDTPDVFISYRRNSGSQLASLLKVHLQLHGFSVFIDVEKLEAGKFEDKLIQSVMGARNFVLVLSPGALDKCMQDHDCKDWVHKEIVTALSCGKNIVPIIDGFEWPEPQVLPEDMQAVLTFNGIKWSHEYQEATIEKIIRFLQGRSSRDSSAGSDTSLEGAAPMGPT
# [5] = viability rescue of complex I mutant cybrids, primary screen, cell-based, galactose medium, ATP luminescence (AID 1645843;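 active = z-score of at least 1.8 in each of two replicates, scored against plate mean and spread of sample wells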;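 note: positive z means more ATP and so rescue of galactose-driven cybrid death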); conditions: complex I mutant cybrid cells, 72 h, stronger effect = higher value
# [6] = LFS_MB_P medulloblastoma growth inhibition, cell-based, chromothripsis tumors, cisplatin or BGB combos (AID 1671449; in the data active = inhibition above about 80%;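 note: cells exposed for 96 hours; 0% = vehicle DMSO and 100% = killing by high DMSO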); conditions: LFS_MB_P medulloblastoma cells
# [7] = HDN33 neuroblastoma growth inhibition, cell-based, chromothripsis tumors, cisplatin or BGB combos (AID 1671450; in the data active = inhibition above about 80%;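 note: cells exposed to compound for four days; 0% = vehicle DMSO and 100% = cell killing by high DMSO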); conditions: HDN33 neuroblastoma cells, stronger effect = higher value
# [8] = ICB984 medulloblastoma cell growth inhibition, synergistic combos for chromothripsis tumors, cisplatin or BGB combos (AID 1671451; call rule not given here;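 note: cells exposed for 96 hours before readout; 0% = vehicle DMSO and 100% = killing by high DMSO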); conditions: ICB984 medulloblastoma cells, drug combinations, stronger effect = higher value
# [9] = LFS_MB_1R medulloblastoma cell growth inhibition, synergistic combos for chromothripsis tumors, cisplatin or BGB combos (AID 1671452; in the data active = inhibition above about 80%;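 note: cells exposed for 96 hours before readout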); conditions: LFS_MB_1R medulloblastoma cells, stronger effect = higher value
# [10] = HTB85 osteosarcoma cell growth inhibition, synergistic combos for chromothripsis tumors, BGB or cisplatin IC20 combos (AID 1671453; in the data active = inhibition above about 80%;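 note: cells exposed for 96 hours before readout; 0% = vehicle DMSO and 100% = high DMSO killing control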); conditions: HTB85 osteosarcoma cells, drug combinations, stronger effect = higher value
# [11] = CRL2098 osteosarcoma cell growth inhibition, synergistic combos for chromothripsis tumors, BGB or cisplatin IC20 combos (AID 1671454; in the data active = inhibition above about 80%;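 note: cells exposed for 96 h before readout; 0% = vehicle DMSO and 100% = killing by high DMSO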); conditions: CRL2098 osteosarcoma cells, drug combinations, stronger effect = higher value
# [12] = HD-MB03 medulloblastoma cell growth inhibition, synergistic combos for chromothripsis tumors, BGB or cisplatin IC20 combos (AID 1671455; in the data active = inhibition above about 83%;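 note: 0% = vehicle DMSO and 100% = high DMSO as cytotoxic control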); conditions: HD-MB03 medulloblastoma cells, stronger effect = higher value
# [13] = SU-DIPG-XXV glioma cell viability, MIPE5.0 library, qHTS (AID 1347068; cut-off not given, nearly all actives have IC50 up to about 30 µM)
# [14] = molecular target: Mitogen-activated protein kinase 7 (Homo sapiens) (UniProt Q13164); test: ERK5 transactivation activators in reporter cells, primary screen, cell-based, HTS (AID 1508626;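 active = luciferase signal above three times the same-plate solvent-only control wells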;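 note: luciferase driven by Gal4-ERK5 fusion binding five Gal4 sites before minimal TATA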); conditions: HeLa Gal4-ERK5 transactivation, 18 h, at 5 µM, stronger effect = higher value
# Chain of Mitogen-activated protein kinase 7 (Homo sapiens) (Q13164 whole entry, looked up, the tested form may be a part): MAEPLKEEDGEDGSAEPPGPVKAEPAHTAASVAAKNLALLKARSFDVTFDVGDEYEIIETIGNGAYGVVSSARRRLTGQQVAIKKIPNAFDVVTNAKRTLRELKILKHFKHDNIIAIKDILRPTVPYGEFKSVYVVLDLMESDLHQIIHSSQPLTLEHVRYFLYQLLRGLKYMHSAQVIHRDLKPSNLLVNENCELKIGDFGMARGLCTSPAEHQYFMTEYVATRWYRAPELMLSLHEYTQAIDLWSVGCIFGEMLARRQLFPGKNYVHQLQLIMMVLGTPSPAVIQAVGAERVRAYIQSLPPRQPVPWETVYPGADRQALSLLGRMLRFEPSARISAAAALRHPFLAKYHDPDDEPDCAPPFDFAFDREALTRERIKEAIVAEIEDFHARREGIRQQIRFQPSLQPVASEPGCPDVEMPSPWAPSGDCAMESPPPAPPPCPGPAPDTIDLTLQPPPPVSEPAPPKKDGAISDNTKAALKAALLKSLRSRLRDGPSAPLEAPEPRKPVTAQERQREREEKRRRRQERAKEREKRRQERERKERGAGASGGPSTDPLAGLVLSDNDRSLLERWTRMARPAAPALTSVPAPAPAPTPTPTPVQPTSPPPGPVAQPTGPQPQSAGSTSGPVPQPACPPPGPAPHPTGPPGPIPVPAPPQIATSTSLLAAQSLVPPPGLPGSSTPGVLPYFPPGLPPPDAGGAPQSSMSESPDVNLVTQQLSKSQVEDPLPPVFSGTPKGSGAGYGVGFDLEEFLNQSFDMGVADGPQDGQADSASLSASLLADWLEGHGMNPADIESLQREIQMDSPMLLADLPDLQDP
# [15] = inhibitors of Cryptococcus chitosan production, flow cytometry, Cibacron Brilliant Red staining (AID 1347148; call rule not given here;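 note: compound exposure lasted three days at 37 degrees C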); conditions: Cryptococcus neoformans chitosan, stronger effect = lower value; at 10 µM unless noted
# [16] = phospholipid biosynthesis inhibitors in animal cells, primary screen, cell-based, LOPAC library, screen 4 (AID 1347384; call rule not given here); conditions: phospholipid biosynthesis inhibition screen, at 10 µM
# [17] = stronger effect = lower value, cell number ratio, induced over uninduced
# [18] = measured here: relative caspase fold change +Dox/-Dox
# [19] = measured here: total cells with miR-34 induction, stronger effect = lower value
# [20] = measured here: total cells without miR-34 induction
# [21] = MELAS cybrid survival, CellTiter-Glo 48 h, stronger effect = higher value
# [22] = Rieske KO mouse fibroblast survival, CellTiter-Glo 72 h
# [23] = measured here: combination with BGB IC40, at 0.05 µM
smiles,measurement,setting,value
Cc1ccnc2c1NC(=O)c1cccnc1N2C1CC1,outcome,[1],inactive
same,fold change,[2]; [17],0.867 (inactive) and 0.916 (inactive) and 0.818 (inactive)
same,fold change,[2]; [18],1 and 1.53 and 1.78
same,cell count,[2]; [19],8040 and 8950 and 7970
same,cell count,[2]; [20],9270 and 9770 and 9750
same,z-score,[3]; [21],-0.331 (inactive) and -0.443 (inactive)
same,z-score,[3]; [22],0.346 and -0.451
same,remaining NAD,[4],10 nM (inactive)
same,z-score,[5],0.47 (inactive)
same,inhibition,"[6]; at 0.5 µM, stronger effect = higher value",65.5% (inactive)
same,inhibition,"[6]; measured here: combination with BGB IC20, at 0.005 µM",-14.8%
same,inhibition,"[6]; measured here: combination with BGB IC40, at 0.005 µM",-23.6%
same,inhibition,[6]; [23],-7.3%
same,inhibition,"[6]; measured here: combination with cisplatin, at 0.5 µM, stronger effect = higher value",96.2%
same,inhibition,"[6]; measured here: combination with cisplatin, at 5 µM, stronger effect = higher value",-8.68%
same,inhibition,"[7]; BGB combo, at 5 µM",-9.4%
same,inhibition,[7]; at 0.5 µM,-11.8% (inactive)
same,inhibition,"[7]; cisplatin combo, at 5 µM",24.4%
same,inhibition,"[7]; measured here: with BGB IC20 combination, at 0.5 µM",-18.3%
same,inhibition,"[7]; measured here: with cisplatin IC20 combination, at 0.5 µM",0.871%
same,inhibition,"[7]; single agent, at 5 µM",-21.1%
same,inhibition,"[8]; BGB IC20 combo, at 0.005 µM",7.31%
same,inhibition,"[8]; BGB IC40 combo, at 0.005 µM",-7.13%
same,inhibition,"[8]; BGB IC40 combo, at 0.05 µM",-20.9%
same,inhibition,[8]; at 0.5 µM,-20.4% (inactive)
same,inhibition,"[8]; cisplatin combo, at 0.05 µM",-24.3%
same,inhibition,"[8]; cisplatin combo, at 0.5 µM",-22.4%
same,inhibition,"[8]; cisplatin combo, at 5 µM",-11%
same,inhibition,"[8]; measured here: 5 uM single agent, at 5 µM",-28.4%
same,inhibition,[9]; at 0.5 µM,-9.83% (inactive)
same,inhibition,[9]; [23],-16.2%
same,inhibition,"[9]; measured here: combination with cisplatin, at 0.5 µM",15.1%
same,inhibition,"[9]; measured here: combination with cisplatin, at 5 µM",29.5%
same,inhibition,[10]; at 0.5 µM,-11.8% (inactive)
same,inhibition,"[10]; measured here: with BGB IC20, at 0.5 µM",-22.9%
same,inhibition,"[10]; measured here: with BGB IC20, at 5 µM",53.6%
same,inhibition,"[10]; measured here: with cisplatin IC20, at 0.5 µM",-9.99%
same,inhibition,"[10]; measured here: with cisplatin IC20, at 5 µM",-37.2%
same,inhibition,"[10]; single agent, at 5 µM",-7.51%
same,inhibition,[11]; at 0.5 µM,-33.2% (inactive)
same,inhibition,"[11]; measured here: combination with BGB at IC20, at 0.5 µM",-9.42%
same,inhibition,"[11]; measured here: combination with cisplatin at IC20, at 0.5 µM",-39.8%
same,inhibition,[12]; at 0.5 µM,-18.2% (inactive)
same,inhibition,"[12]; measured here: combo with BGB at IC20, at 0.5 µM",-13%
same,inhibition,"[12]; measured here: combo with cisplatin at IC20, at 0.5 µM",-23.9%
COc1cc([C@H]2Oc3cc([C@H]4Oc5cc(O)cc(O)c5C(=O)[C@@H]4O)ccc3O[C@@H]2CO)ccc1O,outcome,[1],inactive
same,outcome,[13],inactive
same,luciferase signal,[14],64 AU (inactive)
CC(C)(C)NC(=O)[C@@H]1CN(Cc2cccnc2)CCN1C[C@@H](O)C[C@@H](Cc1ccccc1)C(=O)N[C@H]1c2ccccc2C[C@H]1O,AC50,[1],20.9 µM (active)
same,z-score,[3]; [21],-0.264 (inactive)
same,z-score,[3]; [22],0.0624
O=c1[nH]cnc2c1ncn2[C@H]1CC[C@@H](CO)O1,outcome,[1],inactive
same,fold change,[2]; [17],0.88 (inactive) and 0.877 (inactive)
same,fold change,[2]; [18],1.12 and 1.04
same,cell count,[2]; [19],8250 and 10000
same,cell count,[2]; [20],9380 and 11400
same,z-score,[3]; [21],-0.8 (inactive) and -0.278 (inactive)
same,z-score,[3]; [22],-0.19 and -0.4
same,z-score,[5],0.385 (inactive)
Cc1onc(-c2ccccc2Cl)c1C(=O)N[C@@H]1C(=O)N2[C@@H]1SC(C)(C)[C@@H]2C(=O)O,outcome,[1],inactive
same,fold change,[2]; [17],0.913 (inactive) and 0.866 (inactive)
same,fold change,[2]; [18],1.38 and 0.839
same,cell count,[2]; [19],8800 and 10900
same,cell count,[2]; [20],9640 and 12500
same,z-score,[3]; [21],1.06 (inactive)
same,z-score,[3]; [22],0.283
same,remaining NAD,[4],10 nM (inactive)
same,luciferase signal,[14],24 AU (inactive)
Fc1ccc(C(c2ccc(F)cc2)N2CCN(C/C=C/c3ccccc3)CC2)cc1,outcome,[1],inactive
same,fold fluorescence,[15],3.48 [at 123.6 µM] (inactive)
same,outcome,[16],inactive
same,z-score,[3]; [21],-1.68 (inactive) and -0.773 (inactive)
same,z-score,[3]; [22],-0.315 and -0.0521
same,remaining NAD,[4],10 nM (inactive)
same,luciferase signal,[14],116 AU (inactive)
same,z-score,[5],-1.04 (inactive) and -1.24 (inactive) and -2.23 (inactive)
Nc1ccn([C@H]2CC[C@@H](CO)O2)c(=O)n1,outcome,[1],inactive
same,fold change,[2]; [17],1 (inactive) and 0.95 (inactive) and 0.852 (inactive)
same,fold change,[2]; [18],0.845 and 0.908 and 1.17
same,cell count,[2]; [19],9380 and 8950 and 8540
same,cell count,[2]; [20],9340 and 9420 and 10000
same,outcome,[16],inactive
same,z-score,[3]; [21],-0.041 (inactive) and 0.441 (inactive)
same,z-score,[3]; [22],-0.157 and -0.525
same,remaining NAD,[4],10 nM (inactive)
same,z-score,[5],0.025 (inactive) and 0.685 (inactive)
COc1cc2nc(N3CCN(C(=O)C4CCCO4)CC3)nc(N)c2cc1OC (configuration not stated),outcome,[1],inactive
same,z-score,[3]; [21],-0.37 (inactive) and 0.933 (inactive) and -0.482 (inactive)
same,z-score,[3]; [22],0.344 and 0.726 and -1.05
same,remaining NAD,[4],10 nM (inactive)
same,luciferase signal,[14],64 AU (inactive)
C[C@](N)(Cc1ccc(O)c(O)c1)C(=O)O,outcome,[1],inactive
same,outcome,[13],inactive
same,outcome,[16],inactive
same,z-score,[3]; [21],-1.52 (inactive) and -0.0357 (inactive)
same,z-score,[3]; [22],-0.276 and -0.892
same,remaining NAD,[4],10 nM (inactive)
same,luciferase signal,[14],68 AU (inactive)
same,z-score,[5],-1.24 (inactive) and -0.53 (inactive) and -0.665 (inactive)
CN1CCN2c3ccccc3Cc3ccccc3C2C1 (configuration not stated),outcome,[1],inactive
same,outcome,[16],inactive
same,z-score,[3]; [21],-0.437 (inactive) and -0.163 (inactive) and -1.32 (inactive)
same,z-score,[3]; [22],0.688 and 0.138 and 0.514
same,remaining NAD,[4],10 nM (inactive)
same,luciferase signal,[14],48 AU (inactive)
same,z-score,[5],-0.385 (inactive) and 2.53 (active) and -0.36 (inactive)
Nc1ccc(S(=O)(=O)Nc2ccccn2)cc1,outcome,[1],inactive
same,fold change,[2]; [17],0.875 (inactive) and 0.859 (inactive)
same,fold change,[2]; [18],1.07 and 2.95
same,cell count,[2]; [19],9140 and 10900
same,cell count,[2]; [20],10400 and 12600
same,z-score,[3]; [21],-0.349 (inactive)
same,z-score,[3]; [22],0.469
same,remaining NAD,[4],10 nM (inactive)
same,luciferase signal,[14],64 AU (inactive)
CC(C)c1nc(CN(C)C(=O)N[C@H](C(=O)N[C@@H](Cc2ccccc2)C[C@H](O)[C@H](Cc2ccccc2)NC(=O)OCc2cncs2)C(C)C)cs1,outcome,[1],inactive
same,z-score,[3]; [21],-1.48 (inactive)
same,z-score,[3]; [22],0.534
same,remaining NAD,[4],10 nM (inactive)
CCOC(=O)C1=C[C@]2(CC)CCCN3CCc4c(n1c1ccccc41)[C@@H]32,AC50,[1],26.4 µM (active)
same,fold fluorescence,[15],12.8 [at 142.7 µM] (inactive)
same,outcome,[16],inactive
same,z-score,[3]; [21],0.416 (inactive) and 0.251 (inactive)
same,z-score,[3]; [22],0.313 and -0.628
same,remaining NAD,[4],10 nM (inactive)
same,luciferase signal,[14],52 AU (inactive)
same,z-score,[5],0.33 (inactive) and -0.95 (inactive) and -0.445 (inactive)
OC[C@H]1O[C@@H](Oc2ccc(O)cc2)[C@H](O)[C@@H](O)[C@@H]1O,outcome,[1],inactive
same,fold change,[2]; [17],0.914 (inactive)
same,fold change,[2]; [18],0.569
same,cell count,[2]; [19],9130
same,cell count,[2]; [20],9990
same,z-score,[3]; [21],0.856 (inactive)
same,z-score,[3]; [22],0.44
same,luciferase signal,[14],48 AU (inactive)
COc1cc2nc(N3CCN(C(=O)C4COc5ccccc5O4)CC3)nc(N)c2cc1OC (configuration not stated),AC50,[1],23.5 µM (active)
same,outcome,[16],inactive
same,z-score,[3]; [21],-0.637 (inactive) and 1.46 and 0.739
same,z-score,[3]; [22],1.03 and 2.18 and 2.11
same,remaining NAD,[4],10 nM (inactive)
same,luciferase signal,[14],32 AU (inactive)
same,z-score,[5],-0.385 (inactive) and -0.73 (inactive) and 0.525 (inactive)
